The panel holds about 83,000 compounds, 20% with a hit somewhere; the sample as a whole holds those more often.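 Interpretation: 100, growth as untreated; towards 0, rising growth inhibition; 0, no net growth; 0 to -100, cell death. Compounds scoring below 10 were considered active.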 Unmarked numbers belong to inactive results. The source made the active and inactive calls.

Among the test systems are NCI-H23 lung; NCI-H226 lung; NCI-H322M lung; HOP-62 NSCLC; NCI-H460 lung; NCI-H522 lung; A549/ATCC NSCLC; 786-0 renal; COLO 205 colon; DU-145 prostate; K-562 leukemia; MDA-MB-231 breast; SF-268 CNS; SF-295 CNS; SF-539 CNS; UACC-257 melanoma; M14 melanoma; HCT-15 colon; MALME-3M melanoma; RXF 393 renal.
Test in all cases: NCI-60 one-dose screen, 48 h (100 = growth as untreated, 0 = no growth, -100 = all killed)
Conditions in all cases: 10 µM unless noted

Turning to `Cc1cc2c(C#N)n3c(c2cc1C)C(=O)C(c1ccccc1)Oc1ccccc1-3` (stereo not drawn), the growth is 21% in the experiment on NCI-H23 lung; 34.6% in the experiment with NCI-H226 lung; 81.8% in the experiment on NCI-H322M lung; 35.7% in the experiment with HOP-62 NSCLC; 42.1% in the experiment with NCI-H460 lung; -35.7% (active) in the experiment with NCI-H522 lung. Besides, the growth with A549/ATCC NSCLC is 4.49% (active); in the experiment on 786-0 renal it was 41.7%; in the experiment on COLO 205 colon it was 56.6%; in the experiment on DU-145 prostate, 64.4%; with K-562 leukemia, 12.7%; in the experiment with MDA-MB-231 breast it was 58.9%. Besides, the growth with SF-268 CNS is 35.1%; in the experiment with SF-295 CNS, 14.8%; in the experiment on SF-539 CNS, 74%; in the experiment with UACC-257 melanoma it was 44.7%; with M14 melanoma, 36.8%; in the experiment on HCT-15 colon it was 16.4%.
Consider `O=C(/C(=C/c1ccc([N+](=O)[O-])cc1)c1ccccc1)c1ccccc1`, for which the growth in the experiment on NCI-H23 lung is 67.1%; in the experiment on NCI-H226 lung it was 56.6%; in the experiment on NCI-H322M lung it was 74.3%; in the experiment with HOP-62 NSCLC it was 88.9%; in the experiment on NCI-H460 lung, 65.6%; in the experiment on NCI-H522 lung, 31.4%. Further, the growth in the experiment with A549/ATCC NSCLC is 48.7%; in the experiment with 786-0 renal, 65.3%; with COLO 205 colon, 87.6%; in the experiment with DU-145 prostate, 23.4%; in the experiment with K-562 leukemia, 3.83% (active); in the experiment with MDA-MB-231 breast it was 53.6%. Moreover, the growth is 27.8% in the experiment with SF-268 CNS; 67.5% in the experiment with SF-295 CNS; 83% in the experiment on SF-539 CNS; 41.1% in the experiment on UACC-257 melanoma; 51.6% in the experiment on M14 melanoma; 14.6% in the experiment with HCT-15 colon.
Turning to `N#Cc1cccc(/C=C(/C(=O)c2ccccc2)c2ccccc2)c1`, the growth with NCI-H23 lung is 81.2%; in the experiment on NCI-H226 lung, 71.7%; in the experiment with NCI-H322M lung, 77.8%; with HOP-62 NSCLC, 94.5%; in the experiment with NCI-H460 lung it was 77.5%; in the experiment on NCI-H522 lung, 57.8%. Moreover, the growth in the experiment with A549/ATCC NSCLC is 62.8%; with 786-0 renal, 76.2%; with COLO 205 colon it was 96.8%; in the experiment on DU-145 prostate, 37%; with K-562 leukemia, 1.89% (active); with MDA-MB-231 breast, 54.5%. In addition, the growth with SF-268 CNS is 51.1%; in the experiment with SF-295 CNS, 63.5%; in the experiment with SF-539 CNS it was 91.9%; with UACC-257 melanoma, 43.1%; with M14 melanoma it was 58.8%; with HCT-15 colon it was 18.9%.
Take `COC(=O)[C@]1(CCSC)N[C@H](c2cn(-c3ccccc3)nc2C)[C@@H]2C(=O)N(c3ccccc3)C(=O)[C@@H]21`: the growth in the experiment on NCI-H23 lung is 94.9%; with NCI-H226 lung, 99.7%; in the experiment on NCI-H322M lung, 115%; in the experiment with HOP-62 NSCLC it was 107%; with NCI-H460 lung, 106%; with NCI-H522 lung, 97.4%. Moreover, the growth in the experiment with A549/ATCC NSCLC is 103%; with 786-0 renal, 104%; with COLO 205 colon, 112%; in the experiment on DU-145 prostate it was 119%; with MALME-3M melanoma, 105%; with MDA-MB-231 breast it was 109%. The growth in the experiment with RXF 393 renal was 109%; in the experiment with SF-268 CNS it was 114%; with SF-295 CNS, 106%; with UACC-257 melanoma, 113%; in the experiment on M14 melanoma, 95.9%; in the experiment with HCT-15 colon it was 112%.
With `Cc1c(C(N)=O)sc2c1c(=O)n(Cc1ccccc1)c1nnc(S(=O)(=O)CC(=O)Nc3ccc(Cl)cc3)n21`, the growth is 43.2% with NCI-H23 lung; -4.71% (active) with NCI-H226 lung; 34.8% with NCI-H322M lung; -26.9% (active) in the experiment with HOP-62 NSCLC; -20.8% (active) in the experiment on NCI-H460 lung; 16.9% in the experiment with NCI-H522 lung. Further, the growth in the experiment with A549/ATCC NSCLC is 28.5%; with 786-0 renal, 3.47% (active); with COLO 205 colon, 47.2%; with DU-145 prostate, 43.9%; with MALME-3M melanoma, 30%; in the experiment with MDA-MB-231 breast, 20.5%. For the same molecule, the growth in the experiment on RXF 393 renal was 41.8%; in the experiment on SF-268 CNS, 73.6%; with SF-295 CNS it was 35.1%; in the experiment with UACC-257 melanoma it was 47.4%; in the experiment with M14 melanoma, 45.2%; in the experiment with HCT-15 colon it was 73.1%.
As for `COc1cc(/C=C/C(=O)Nc2cccnc2Nc2cc(OC)c(OC)c(OC)c2)cc(OC)c1OC`, the growth is 93% in the experiment with NCI-H23 lung; 93.1% with NCI-H226 lung; 115% with NCI-H322M lung; 106% with HOP-62 NSCLC; 95.4% in the experiment with NCI-H460 lung; 87.6% with NCI-H522 lung. Besides, the growth with A549/ATCC NSCLC is 85.4%; in the experiment on 786-0 renal, 86.3%; in the experiment on COLO 205 colon, 113%; with DU-145 prostate, 105%; with MALME-3M melanoma, 107%; in the experiment with MDA-MB-231 breast it was 90.7%. The growth is 108% with RXF 393 renal; 105% in the experiment on SF-268 CNS; 92.8% with SF-295 CNS; 98.1% with SF-539 CNS; 93.4% with UACC-257 melanoma; 100% in the experiment on M14 melanoma. Moreover, the growth in the experiment with HCT-15 colon is 97.3%.
For the molecule `O=C(Nc1nc(-c2ccccc2)cs1)c1cc(O)c(O)c(O)c1`, the growth in the experiment on NCI-H23 lung is 59.6%; in the experiment on NCI-H226 lung, 67.9%; with NCI-H322M lung, 69.1%; with HOP-62 NSCLC, 46.4%; with NCI-H460 lung, 34.7%; with NCI-H522 lung, -29.4% (active). For the same molecule, the growth with A549/ATCC NSCLC is 46.2%; in the experiment with 786-0 renal, 41.6%; in the experiment on COLO 205 colon, 84.5%; in the experiment with DU-145 prostate it was 57.7%; with K-562 leukemia, 19.6%; with MDA-MB-231 breast, 44%. In addition, the growth in the experiment on SF-268 CNS was 43.7%; in the experiment on SF-295 CNS, 58.5%; with SF-539 CNS it was 42%; in the experiment on UACC-257 melanoma it was 80.9%; in the experiment with M14 melanoma, 54.4%; in the experiment with HCT-15 colon it was 27.3%.
On to `Cc1nn(-c2ccccc2)c2ncc3c(c12)C(=O)N(Cc1ccccc1)C3=O`, for which the growth was 63.9% in the experiment with NCI-H23 lung; -14.2% (active) in the experiment with NCI-H226 lung; 58.6% in the experiment with NCI-H322M lung; 1.26% (active) with HOP-62 NSCLC; 4.79% (active) with NCI-H460 lung; 59.9% with NCI-H522 lung. The growth in the experiment on A549/ATCC NSCLC was 13.9%; in the experiment on 786-0 renal it was -4.88% (active); in the experiment on COLO 205 colon it was 32.9%; with DU-145 prostate, 98.9%; with MALME-3M melanoma, 72%; in the experiment on MDA-MB-231 breast, 14.3%. Further, the growth with RXF 393 renal was 68%; with SF-268 CNS, 81.3%; with SF-295 CNS, 1.19% (active); in the experiment with UACC-257 melanoma, 94.3%; in the experiment with M14 melanoma, 68.7%; with HCT-15 colon, 86.3%.
With `COc1cc(/C=C/C(=O)c2c(-c3ccc(F)cc3)nc3sc(C)nn23)cc(OC)c1OC`, the growth with NCI-H23 lung was 51.4%; with NCI-H226 lung, 38.9%; in the experiment with NCI-H322M lung it was 52.6%; in the experiment with HOP-62 NSCLC it was 9.53% (active); in the experiment on NCI-H460 lung, 11.8%; in the experiment on NCI-H522 lung, -27% (active). Moreover, the growth with A549/ATCC NSCLC was 12.2%; in the experiment with 786-0 renal it was 24.6%; in the experiment with COLO 205 colon it was 33%; in the experiment on DU-145 prostate, 0.196% (active); in the experiment with K-562 leukemia it was 2.54% (active); in the experiment with MDA-MB-231 breast, 7.91% (active). For the same molecule, the growth in the experiment on SF-268 CNS was 16.6%; with SF-295 CNS it was 49.6%; in the experiment with SF-539 CNS, 21.2%; in the experiment with UACC-257 melanoma, 46.6%; in the experiment with M14 melanoma it was 34.9%; with HCT-15 colon it was 15.9%.

The values are drawn from PubChem BioAssay (NCI).
